For 4 compounds, composite z-score and z-score results are on record in PubChem BioAssay.

The test system of assay [1] is Wnt5a (protein binding on small-molecule microarray). Kind of assay: Wnt5a binders on small-molecule microarray, primary screen, biophysical, 635/667 nm fluorescence (AID 1142).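 Note: fluorescence read at 667 nm with signal to noise per printed feature.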 The note with it: 635 nm fluorescence, higher = more signal.
The nature of assay [2]: cell viability in Huh7 cells, primary screen, cytotoxicity control for HCV replication inhibitor project, CellTiter-Glo luminescence, basal, 48 h (AID 1143).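 Note: Huh7 hepatoma cells carrying a hepatitis C replication reporter with no stimulus; test concentration not given here.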 The note with it: Huh7 HCV replicon, higher = more signal, called active from +8 up or from −8 down. For orientation: ATP-based viability assays read luminescence as a measure of living cells.
Assay [3] can be described thus: P. aeruginosa biofilm formation inhibitors, primary screen, PAO1 strain, BacTiter-Glo luminescence, LB-PBS (AID 1144). The note with it: 12 h, higher = more signal.
Assay [4] in a line: CREB reporter modulators without forskolin, primary screen, cell-based, PC12, CRE-LacZ reporter, unstimulated (AID 1145). The note with it: no forskolin, luminescence, 4.5 h, higher = more signal, called active from +8 up or from −8 down.
Assay [5] can be described thus: CREB reporter modulators under forskolin, primary screen, cell-based, PC12, CRE-LacZ reporter, forskolin-stimulated (AID 1146).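 Note: PC12 cells with 6xCRE LacZ reporter stimulated by forskolin 10 µM; beta-galactosidase reporter signal reflecting CREB driven transcription.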 The note with it: luminescence, 4.5 h, higher = more signal, called active from +8 up or from −8 down.
Assay [6] addresses Streptavidin (Streptomyces avidinii) (UniProt P22629). Kind of assay: streptavidin binders on small-molecule microarray, primary screen, artefact control for SMM compound annotation, biophysical, 635/667 nm fluorescence (AID 1147).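 Note: signal reflects streptavidin binding to arrayed compounds as a control protein.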 Particulars: streptavidin binding, higher = more signal.
Assay [7] in a line: small-molecule binders of probe aInhba, primary screen, biochemical, small-molecule microarray, 635/667 nm fluorescence (AID 1148).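 Note: score merges 667nm spot fluorescence with signal-to-noise for antibody binding to printed compounds.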 Particulars: higher = more signal.
In assay [8] the target is Torsin-1A (Homo sapiens) (UniProt O14656). Kind of assay: torsin A binders from cell lysate, primary screen, small-molecule microarray, wild-type, 635/667 nm (AID 1149). Particulars: COS7 hTOR1A-WT lysate, 635 nm fluorescence, higher = more signal.
Assay [9] shares this target. Kind of assay: small-molecule binders of mutant TOR1A in lysate, primary screen, cell lysate, small-molecule microarray, COS7 lysate, 635/667 nm fluorescence (AID 1150).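 Note: score pools 667 nm emission and signal to noise measuring lysate protein binding.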 Particulars: COS7 hTOR1A mutant lysate, 635 nm fluorescence, higher = more signal.
The subject of assay [10] is Sonic hedgehog protein (Shh). Kind of assay: small-molecule binders of Shh protein, primary screen, biochemical, small-molecule microarray, 635/667 nm fluorescence (AID 1151).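 Note: Shh protein binding to compounds spotted on small-molecule microarray slides; score combines spot fluorescence intensity with signal-to-noise across triplicate slides.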 Particulars: small-molecule microarray binding, 635 nm fluorescence; higher = more signal.
Assay [11] in a line: E. coli DRC41 culture turbidity changes, primary screen, E. coli filamentation inducer project, strain DRC41, OD650, 48 h (AID 1152).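 Note: E. coli MC1000 strain DRC41 lacking acrAB efflux pump and sulA.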 Particulars: E. coli DRC41 (acrAB sulA), higher = more signal, called active from +8 up or from −8 down.
The nature of assay [12]: small-molecule binders of probe aLefty1, primary screen, biochemical, small-molecule microarray, 635/667 nm fluorescence (AID 1153).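 Note: score merges spot fluorescence with signal-to-noise ratio from the scanned slide images.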 The note with it: higher = more signal.
The nature of assay [13]: PSAC antagonists in infected red cells, primary screen, cell-based, P. falciparum Indochina, OD700, 1 h (AID 1154). Particulars: P. falciparum Indochina infected RBC osmotic lysis, higher = more signal, called active from +8 up or from −8 down.
Assay [14] is described as follows: PSAC antagonists in infected red cells, primary screen, cell-based, P. falciparum Indochina, OD700, 2 h (AID 1155).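 Note: lysis reports solute entry through the parasite surface anion channel PSAC; channel blockers reduce lysis of infected cells.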 The note with it: P. falciparum Indochina infected erythrocytes, osmotic lysis OD700; higher = more signal, called active from +8 up or from −8 down.
A short description of assay [15]: osmotic lysis modulators in infected erythrocytes, primary screen, PSAC antagonist project, cell-based, P. falciparum Indochina, OD700, 3 h (AID 1156). The note with it: higher = more signal, called active from +8 up or from −8 down.
Assay [16] in a line: PSAC antagonists in infected red cells, primary screen, cell-based, P. falciparum Indochina, OD700, 18 h (AID 1157). The note with it: P. falciparum Indochina infected erythrocytes, osmotic lysis OD700, 18 h; higher = more signal, called active from +8 up or from −8 down.
Assay [17] can be described thus: modulators of S6 phosphorylation in cells, primary screen, cell-based, A549, cytoblot, luminescence, serum-stimulated (AID 1158).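 Note: serum-stimulated A549 lung adenocarcinoma cells; signal is phosphorylated S6 detected by cytoblot immunostaining with HRP secondary.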 Particulars: A549 phospho-S6 cytoblot, 5 h, higher = more signal.
Assay [18] addresses NADPH oxidase 2 (Homo sapiens) (UniProt P04839). Kind of assay: NOX2-dependent H2O2 signal modulators, primary screen, NOX inhibitor project, cell-based, HEK293-NOX2, PMA-stimulated, Amplex Red fluorescence (AID 1159). Note: test concentration not given here. Particulars: 45 min, higher = more signal, called active from +8 up or from −8 down.
For assay [19], the target named is NADPH oxidase 4 (Homo sapiens) (UniProt Q9NPH5). Kind of assay: NOX4-dependent H2O2 signal modulators, primary screen, NOX inhibitor project, cell-based, HEK293-NOX4, tetracycline-induced, Amplex Red fluorescence (AID 1160). Particulars: 45 min, higher = more signal, called active from +8 up or from −8 down.
In assay [20] the target is NADPH oxidase 5 (Homo sapiens) (UniProt Q96PH1). Kind of assay: NOX5-dependent H2O2 signal modulators, primary screen, NOX inhibitor project, cell-based, HEK293-NOX5, Amplex Red fluorescence (AID 1161). The note with it: HEK293-NOX5, ionomycin, 45 min, higher = more signal.

Calls of active or inactive are those of the source. Unless noted, the rule behind the calls is not given here.

Sequence of NADPH oxidase 2 (Homo sapiens) (P04839 whole entry, looked up): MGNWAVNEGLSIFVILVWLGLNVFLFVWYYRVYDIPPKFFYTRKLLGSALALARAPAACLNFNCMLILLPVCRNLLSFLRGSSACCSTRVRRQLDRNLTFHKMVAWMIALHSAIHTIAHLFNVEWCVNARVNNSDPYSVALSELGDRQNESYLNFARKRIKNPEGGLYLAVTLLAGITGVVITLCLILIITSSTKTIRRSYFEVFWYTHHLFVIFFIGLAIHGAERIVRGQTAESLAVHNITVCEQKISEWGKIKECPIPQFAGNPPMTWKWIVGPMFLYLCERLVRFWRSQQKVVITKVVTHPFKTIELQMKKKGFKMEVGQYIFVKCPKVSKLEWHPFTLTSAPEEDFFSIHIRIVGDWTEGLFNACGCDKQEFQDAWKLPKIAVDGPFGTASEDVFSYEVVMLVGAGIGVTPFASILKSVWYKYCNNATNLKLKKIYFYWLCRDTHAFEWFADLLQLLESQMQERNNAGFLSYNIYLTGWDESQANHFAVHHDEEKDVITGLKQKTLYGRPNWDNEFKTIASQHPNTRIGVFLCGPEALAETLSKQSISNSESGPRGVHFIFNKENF
Sequence of Torsin-1A (Homo sapiens) (O14656 whole entry, looked up): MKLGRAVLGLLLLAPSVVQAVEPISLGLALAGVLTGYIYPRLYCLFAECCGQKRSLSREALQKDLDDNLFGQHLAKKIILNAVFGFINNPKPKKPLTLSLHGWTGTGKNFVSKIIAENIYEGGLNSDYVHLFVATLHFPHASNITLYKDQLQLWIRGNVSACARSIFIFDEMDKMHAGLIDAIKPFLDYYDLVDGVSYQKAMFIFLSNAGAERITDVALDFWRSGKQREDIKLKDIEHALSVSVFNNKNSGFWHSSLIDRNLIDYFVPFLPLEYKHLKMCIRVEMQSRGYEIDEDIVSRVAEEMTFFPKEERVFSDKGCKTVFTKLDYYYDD
Sequence of NADPH oxidase 4 (Homo sapiens) (Q9NPH5 whole entry, looked up): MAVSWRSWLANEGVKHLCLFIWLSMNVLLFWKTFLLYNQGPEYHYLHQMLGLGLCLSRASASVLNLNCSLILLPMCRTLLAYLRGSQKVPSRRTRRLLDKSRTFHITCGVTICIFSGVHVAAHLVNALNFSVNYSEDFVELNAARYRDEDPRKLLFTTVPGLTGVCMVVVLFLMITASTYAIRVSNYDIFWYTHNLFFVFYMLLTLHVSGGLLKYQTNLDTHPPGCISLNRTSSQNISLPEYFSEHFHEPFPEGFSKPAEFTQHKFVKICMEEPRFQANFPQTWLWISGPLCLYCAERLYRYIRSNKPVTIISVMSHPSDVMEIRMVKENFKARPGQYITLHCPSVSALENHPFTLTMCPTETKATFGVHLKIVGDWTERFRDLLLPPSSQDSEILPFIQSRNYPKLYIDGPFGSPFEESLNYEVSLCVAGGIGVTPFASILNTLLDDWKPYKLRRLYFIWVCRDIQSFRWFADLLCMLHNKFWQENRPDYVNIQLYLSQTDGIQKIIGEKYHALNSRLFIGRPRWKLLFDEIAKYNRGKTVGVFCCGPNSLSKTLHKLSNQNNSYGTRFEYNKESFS
Sequence of NADPH oxidase 5 (Homo sapiens) (Q96PH1 whole entry, looked up): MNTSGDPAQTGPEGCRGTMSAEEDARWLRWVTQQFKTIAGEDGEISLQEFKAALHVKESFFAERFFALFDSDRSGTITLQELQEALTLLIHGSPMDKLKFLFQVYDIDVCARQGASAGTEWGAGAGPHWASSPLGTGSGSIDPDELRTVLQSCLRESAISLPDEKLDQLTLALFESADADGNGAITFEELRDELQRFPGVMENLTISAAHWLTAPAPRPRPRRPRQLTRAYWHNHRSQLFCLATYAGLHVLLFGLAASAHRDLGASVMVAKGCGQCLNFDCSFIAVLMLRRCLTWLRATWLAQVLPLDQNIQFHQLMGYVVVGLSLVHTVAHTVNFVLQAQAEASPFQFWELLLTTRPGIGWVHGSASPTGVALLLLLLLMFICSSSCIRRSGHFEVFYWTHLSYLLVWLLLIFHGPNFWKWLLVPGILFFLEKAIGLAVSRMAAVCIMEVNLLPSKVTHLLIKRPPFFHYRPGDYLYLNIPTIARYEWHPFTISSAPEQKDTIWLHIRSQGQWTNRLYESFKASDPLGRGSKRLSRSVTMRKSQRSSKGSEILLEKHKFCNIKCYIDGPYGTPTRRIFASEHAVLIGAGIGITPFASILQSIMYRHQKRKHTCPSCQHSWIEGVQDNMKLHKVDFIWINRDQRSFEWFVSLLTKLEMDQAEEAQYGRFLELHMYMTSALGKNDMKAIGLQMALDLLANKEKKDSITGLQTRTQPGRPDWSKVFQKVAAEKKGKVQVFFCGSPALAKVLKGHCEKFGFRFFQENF
Sequence of Streptavidin (Streptomyces avidinii) (P22629 whole entry, looked up): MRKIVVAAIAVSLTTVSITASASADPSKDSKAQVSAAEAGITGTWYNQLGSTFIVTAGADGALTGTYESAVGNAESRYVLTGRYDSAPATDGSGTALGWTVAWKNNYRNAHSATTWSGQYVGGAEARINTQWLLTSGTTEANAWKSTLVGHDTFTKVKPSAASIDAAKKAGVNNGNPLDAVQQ

On to `N#Cc1ccc(C(O)C2C=CC3C(=O)N(c4ccccc4)C(=O)C3N2Nc2ccccc2F)cc1` (stereo not given), for which the composite z-score in assay [1] was 0.286; in [6], 0.0289; in assay [7], -0.0986; in the assay with Torsin-1A (Homo sapiens) [8], -0.291; in the assay with Torsin-1A (Homo sapiens) [9] it was -0.301; in [10], -0.234. In [12], the composite z-score came out at 0.149. Also, the z-score in assay [2] was -2.92 (inactive); in [3], -0.826 (inactive); in assay [4] it was -0.107 (inactive); in assay [5], -0.852 (inactive); in [11] it was 0.55 (inactive); in [13], 3.98 (inactive). Also, the z-score in [14] is -0.245 (inactive); in assay [15], -0.246 (inactive); in [16], -0.616 (inactive); in [17], 0.179; in assay [18], -1.82 (inactive); in assay [19], -3.54 (inactive). For the same compound, the z-score in assay [20] was -2.02.

For `CC1CC/C=C\[C@H]2OC34C=CCN(c5ccc6ccccc6c5)C(=O)[C@H]3N(CCO)C(=O)[C@@H]4C2C(=O)O1` (stereo not given in full), the composite z-score in assay [1] was 0.451; in assay [6], -0.818; in [7], 0.0301; with Torsin-1A (Homo sapiens) [8], -1.34; with Torsin-1A (Homo sapiens) [9] it was 0.652; in assay [10], 0.0032. This compound also showed a composite z-score in assay [12] of 0.552. Further, the z-score in [2] is -0.929 (inactive); in assay [3] it was 0.282 (inactive); in [4], -0.35 (inactive); in assay [5] it was 0.289 (inactive); in [11], -0.0648 (inactive); in [13], 3.56 (inactive). For the same compound, the z-score in assay [14] was 0.531 (inactive); in assay [15], 0.15 (inactive); in assay [16], 0.357 (inactive); in [17] it was 0.21; in assay [18], 1.43 (inactive); in assay [19], 1.04 (inactive). Further, in assay [20], the z-score stood at 2.4.

On to `Cc1ccc(S(=O)(=O)N2C[C@@H](C(=O)O)[C@H](Sc3ccccc3)C[C@H]2c2ccccc2)cc1`, for which the composite z-score was 0.731 in assay [1]; 1.26 in assay [6]; 0.0403 in [7]; 0.301 with Torsin-1A (Homo sapiens) [8]; 0.714 with Torsin-1A (Homo sapiens) [9]; -0.156 in assay [10]. In addition, the composite z-score in [12] was determined as 0.409. Further, the z-score was -0.763 (inactive) in assay [2]; -0.103 (inactive) in assay [3]; -0.667 (inactive) in assay [4]; -0.356 (inactive) in assay [5]; -1.37 (inactive) in [11]; 1.7 (inactive) in assay [13]. The z-score in [14] is 0.932 (inactive); in assay [15], 0.369 (inactive); in [16] it was 0.806 (inactive); in assay [17], -0.33; in [18] it was 1.63 (inactive); in assay [19], 0.111 (inactive). In [20], this compound showed a z-score of 1.73.

For `O=C1OCCC=C[C@H]2OC34C=CCN(Cn5nnc6ccccc65)C(=O)[C@H]3N(CCO)C(=O)[C@@H]4C12` (stereo not given in full), the composite z-score was -0.83 in assay [1]; -1.48 in [6]; -0.251 in assay [7]; -1.01 in the assay with Torsin-1A (Homo sapiens) [8]; -1.32 with Torsin-1A (Homo sapiens) [9]; -0.61 in [10]. For the same compound, the composite z-score in [12] was -0.147. In addition, the z-score was -0.208 (inactive) in [2]; -1.39 (inactive) in assay [3]; -1.3 (inactive) in assay [4]; -0.688 (inactive) in assay [5]; 1.41 (inactive) in assay [11]; 1.03 (inactive) in assay [13]. Further, the z-score in assay [14] is 0.793 (inactive); in [15], 1.08 (inactive); in [16] it was 0.601 (inactive); in assay [17] it was -0.18; in assay [18] it was 1.55 (inactive); in assay [19], 1.22 (inactive). Also, the z-score in assay [20] is 1.73.
